Results published in PubChem BioAssay (EPA / NIEHS).
Activity calls are given as the source filed them. How the source made its calls: active means hit-call score of the fitted dose curve at least 0.9, where 1 is the maximum; inactive means score below 0.9.

read-out: NAD(P)H dehydrogenase [quinone] 1 (NQO1), NQO1 (gene 1728); assay: LTEA_HepaRG_NQO1: Life Technologies and Expression Analysis (LTEA) Assay for NAD(P)H dehydrogenase [quinone] 1 (NQO1) using HepaRG (AID 2283526); conditions: mRNA level, 48 h; actives raise or lower the signal
Procedure, shortened: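 Differentiated HepaRG cells, plated 48 h and then switched to serum-free induction medium, were exposed in duplicate for 48 h to 8-point half-log concentrations up to 100 uM in 0.5% DMSO. mRNA measured by qRT-PCR, normalized to ACTB, GAPDH, POLR2A; bidirectional fit versus DMSO.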

outcome, inactive:
CCCCCc1ccc(N)cc1
Cc1c2ccccc2c(C)c2c1ccc1ccccc12
O=CCCCC=O
Cc1cn([C@H]2C[C@H](N=[N+]=[N-])[C@@H](CO)O2)c(=O)[nH]c1=O
Cc1occc1C(=O)Nc1ccc(C(=O)N2CCC(F)(F)/C(=C\C(=O)N3CCC(N4CCCCC4)CC3)c3ccccc32)cc1
OC12N=C(c3ccccc3)SC1Cc1cc(Cl)ccc12 (configuration not stated)
CC(C)(O)c1ccc(CNC(=O)c2cccnc2Oc2ccc3nonc3c2)cc1
O=C1CCC(C2CCCCC2)CC1
NCc1cccc(C2CCN(C(=O)c3ccc(C#Cc4ccccc4F)o3)CC2)c1
c1ccc2ccccc2c1
O=C(O)Cn1c(=O)n(Cc2ccc(Br)cc2F)c(=O)c2ccc(Cl)cc21
C[C@]12CC[C@@H]3c4ccc(O)cc4CC[C@H]3[C@@H]1CCC2=O
OCCO
COc1cc(C(=O)NC2CCN(C)CC2)ccc1Nc1ncc2c(n1)N(C1CCCC1)CC(F)(F)C(=O)N2C
O=C(OCCCCCCOC(=O)c1ccccc1)c1ccccc1
Cc1ncc(CO)c(CO)c1O
COc1ccc2cc(S(=O)(=O)N[C@H](CC(=O)N[C@H](Cc3ccc(CN4[C@H](C)CCC[C@@H]4C)cc3)C(=O)N(C)C(C)C)c3ccc4c(c3)OCO4)ccc2c1
Cc1cccc2ccccc12
CC1(C)NC(=O)N(c2ccc([N+](=O)[O-])c(C(F)(F)F)c2)C1=O
CCCCCCCCN(C)CCCCCCCC
CO[C@H]1/C=C/O[C@@]2(C)Oc3c(C)c(O)c4c(O)c(c(/C=N/N5CCN(C)CC5)c(O)c4c3C2=O)NC(=O)/C(C)=C\C=C\[C@H](C)[C@H](O)[C@@H](C)[C@@H](O)[C@@H](C)[C@H](OC(C)=O)[C@@H]1C
Cc1cc2c(cc1C(F)(F)F)N(C(=O)Nc1ccc(Oc3cccnc3C)nc1)CC2
O=c1c(-c2ccc(O)cc2)coc2cc(O)cc(O)c12
Oc1ccc2ccccc2c1
O=C(O)Cc1cc(I)c(Oc2ccc(O)c(I)c2)c(I)c1
CC[C@@H]1C[C@H](N(Cc2cc(C(F)(F)F)cc(C(F)(F)F)c2)C(C)=O)c2cc(C(F)(F)F)ccc2N1C(=O)OC(C)C
CC[C@H](NC(=O)c1cc(F)ccc1NS(=O)(=O)c1cccc2cccnc12)c1ccccc1
CCCC(=O)OCCC(C)C
O=c1ccc2ccccc2o1
Clc1ccccc1C(c1ccccc1)(c1ccccc1)n1ccnc1
CCN(Cc1cccc(S(=O)(=O)O)c1)c1ccc(C(=C2C=CC(=[N+](CC)Cc3cccc(S(=O)(=O)O)c3)C=C2)c2ccccc2S(=O)(=O)[O-])cc1
O=C1O[C@H]([C@@H](O)CO)C(O)=C1O
O=c1[nH]sc2ccccc12

AC50, active:
O=C(Nc1ccc(Cl)cc1)Nc1ccc(Cl)c(Cl)c1 17.8 µM
Cc1cc(F)ccc1-c1cc(N2CC[C@@H](O)[C@H]2CO)ncc1N(C)C(=O)C(C)(C)c1cc(C(F)(F)F)cc(C(F)(F)F)c1 79.8 µM
CC(C)(C)c1csc(-c2cc3cc(OCc4ccccc4CC(=O)O)ccc3o2)n1 93.4 µM
CC(C)(c1cc(Br)c(O)c(Br)c1)c1cc(Br)c(O)c(Br)c1 86.6 µM
